# Screening data as filed in PubChem.
# D2 antagonist: D2 dopamine receptor (human) antagonism; 2% of 340,000 active; inhibition, % at 10 µM; P14416; HEK293 TREx D2 cells, calcium flux, dopamine EC80; in the data active = inhibition above about 30%; inactive = below that, where a call was filed; note: 0% is about no effect
# Target sequence (P14416 whole entry, looked up): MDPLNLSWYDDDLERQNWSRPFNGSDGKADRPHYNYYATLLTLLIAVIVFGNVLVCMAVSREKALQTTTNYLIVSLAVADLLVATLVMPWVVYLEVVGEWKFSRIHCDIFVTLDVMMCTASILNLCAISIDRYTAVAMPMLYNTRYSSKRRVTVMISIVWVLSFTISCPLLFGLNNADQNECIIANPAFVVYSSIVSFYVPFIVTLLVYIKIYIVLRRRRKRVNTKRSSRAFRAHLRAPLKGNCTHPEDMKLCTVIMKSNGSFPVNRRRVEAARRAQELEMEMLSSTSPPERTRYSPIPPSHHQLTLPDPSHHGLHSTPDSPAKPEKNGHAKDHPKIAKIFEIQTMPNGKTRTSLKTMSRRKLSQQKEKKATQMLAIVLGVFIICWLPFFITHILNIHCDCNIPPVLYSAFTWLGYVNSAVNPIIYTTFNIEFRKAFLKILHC
#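 HEK293 T-REx D2 cells, tet-induced, calcium dye no-wash. Cpd pintool add, 180 s kinetic, then EC80 DA, 180 s kinetic. Ca flux read.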
# D2 PAM-1: positively modulates the human D2 dopamine receptor allosterically; HEK293 T-REx D2, calcium flux, EC20 dopamine potentiation; potentiation, % at 10 µM; 0.34% of 340,000 active; AID 485347;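 active = potentiation over 3 SD above the plate norm, cut at about 30% in these data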; note: 0% is about no effect
#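 Potentiation of an EC20 dopamine calcium response measured kinetically over 180 s, after a preceding 180 s compound-only read flagging agonists. Cells: inducible Hek293 Trex D2 line, 4000/well, cultured overnight at 30 C before dye loading.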
# D2 ag-1: activates the human D2 dopamine receptor | P14416 | HEK293 T-REx D2 cells, calcium flux agonist mode | activation, % at 2 µM | 0.53% of 340,000 active | AID 485358;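 active = activation over 3 SD above normal in the single-dose calcium agonist read, cut at about 30% in these data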; note: 0% is about no effect
#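 In this primary screen, compounds producing a positive calcium signal within 180 s of addition to tetracycline-induced, force-coupled HEK293 Trex D2 cells are flagged; cells are dye-loaded with a no-wash calcium kit beforehand.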
# D2 PAM-2: human D2 receptor positive allosteric modulation | P14416 | DiscoveRx D2 beta-arrestin cells, luminescence, 90 min; 100% = 57 uM dopamine signal | potentiation, % (concentration not given with the values) | 0.23% of 360,000 active | AID 624464; in the data active = potentiation above about 50%; inconclusive = mostly about 30% to 49%
#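 PathHunter beta-arrestin assay in DiscoveRx D2 cells. Compounds were added with an EC20 of dopamine (50 nM final) for 90 min at 37 deg C. Luminescence was read 1 h after detection reagent, with 57 uM dopamine as the EC100 control.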
# D2 ag-2: human D2 receptor agonism in beta-arrestin assay. P14416. DiscoveRx PathHunter D2 beta-arrestin, luminescence, 90 min; 100% = 57 uM dopamine signal. activation, % (test concentration not listed). 0.084% of 360,000 active. AID 624465; in the data active = activation above about 40%; inconclusive = between about 15% and that limit
#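 Agonist mode: compounds alone added to overnight-plated D2 PathHunter cells for 90 min at 37 C, with 57 uM final dopamine (EC100) defining full response. Beta-arrestin recruitment detected by chemiluminescent reagent, read after 1 h at ambient temperature.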
# * marks the source's active call; other numbers are inactive results; ? = inconclusive; . = not tested or not shown; ! = a repeat was not active. Most compounds without a hit are left out; they make up all but 2.4% or so of the library.
SMILES,D2 antagonist,D2 PAM-1,D2 ag-1,D2 PAM-2,D2 ag-2
COc1ccccc1CNC(=O)CSc1nc2nc(C)c(Cc3ccccc3C)c(C)n2n1,.,7,0,.,.
Clc1cccc(-n2ncc3c(NCCCn4ccnc4)ncnc32)c1,.,-1,1,.,.
O=C(CCn1c(=O)c2cccn2c2ccccc21)Nc1ccc(F)cc1,61*,5,1,-22,-4
O=C(CC(=O)NCc1ccc(Cl)cc1)NCc1ccc(Cl)cc1,7,-16,1,-2,6
CCn1c(=O)c2cc(C(=O)NCc3ccc(F)cc3Cl)sc2c2ccccc21,.,3,0,.,.
O=C(Nc1cc(=O)c2ccccc2o1)N1CCCCC1,17,9,2,-13,-1
CN(Cc1ccccc1)c1nc(-c2ccc(F)cc2)cc(C(F)(F)F)n1,.,13,-3,.,.
Cc1ccc(-c2nnc(N(C)C(=O)c3cccnc3)s2)cn1,16,6,-1,23,-1
NC(=O)c1c(NC(=O)Cc2ccccc2)sc2c1CCN(Cc1ccccc1)C2,47*,-18,1,-11,3
CN1CCC/C1=C/C=C1\SC(=S)NC1=O,8,6,50*,-31,-6
COc1ccc(NC(=O)C2CCCN2S(=O)(=O)c2ccc(F)cc2)cc1 (stereo not given),30*,-3,1,-7,-1
S=C(Nc1cccc(Cl)c1)N1CCN(c2ccccn2)CC1,-15,-11,2,-1,-5
Cn1ccnc1SCC(=O)Nc1ccc(Cl)cn1,31*,-5,-1,-9,-4
NC(N)=NC(N)=Nc1ccc2ccccc2c1,33*,-11,0,-9,-7
Cc1ccc(Cn2c(CNC(=O)c3cccc(C)c3)nc3ccccc32)cc1,.,-9,.,.,.
COC(=O)c1ccc(/C=C/C(=O)c2ccc(OC)c(OC)c2)cc1,-10,-5,1,-33,-2
Cc1ccc(N=Cc2sc(O)c3ccccc23)c(C)c1,58*,-9,11,?,-7
Cc1cc(F)ccc1S(=O)(=O)N1CCCOC1CNC(=O)C(=O)NCCN1CCOCC1 (stereo not given),5,3,2,14,3
CC(C)N(Cc1cc2ccccc2[nH]c1=O)C(=O)c1cccc([N+](=O)[O-])c1,1,6,1,0,-1
COc1ccc(C)cc1NC(=O)CSc1nc2ccccc2nc1N1CC(C)OC(C)C1 (stereo not given),38*,-1,0,-2,-1
CCOc1ccc(CN2CCC(Cc3ccccc3)CC2)cc1,30*,-19,-1,-90,1
CCC(=O)N1CCc2cc(Br)cc(S(=O)(=O)N3CCC(C(=O)Nc4cccc(C)c4)CC3)c21,.,18,1,.,.
O=C(Nc1cc(=O)c2ccccc2o1)N1CCOCC1,-2,31*,1,-9,-1
Oc1ccc2ccccc2c1C1Nc2cccc3cccc(c23)N1,-13,14,0,50*,?
CCCCOC(=O)c1ccc(NC(=O)Cc2coc3ccc(C(C)C)cc23)cc1,.,12,2,.,.
SMILES,D2 antagonist,D2 PAM-1,D2 ag-1,D2 PAM-2,D2 ag-2
CCc1ccc(NC(=O)CSc2nc(-c3ccccc3)no2)cc1,.,1,0,.,.
CCc1ccc(N(C(=O)CCC(=O)Nc2cc(C)on2)C(C(=O)NC2CCCC2)c2ccco2)cc1 (stereo not given),33*,11,-1,-16,-5
CCCCCCn1c(=O)c(Cc2ccccc2)c(O)c2ccccc21,-5,4,0,-5,-7
CN1CCCN(Cc2ccc(Cl)cc2Cl)CC1,35*,-20,0,-30,-2
O=C(COC(=O)CCNS(=O)(=O)c1ccccc1)Nc1ccc(OC(F)F)cc1,50*,26,0,0,0
COc1ccc(OCc2cccc(C(=O)O)c2)cc1,35*,3,1,-9,-1
Cc1ccccc1CNC(=O)Cn1nc(C)c2nn(-c3ccc(Cl)cc3)c(C)c2c1=O,.,.,-1,.,.
COc1cc(CNc2ccc3[nH]c(=O)[nH]c3c2)ccc1OCc1ccccc1F,-16,11,1,7,10
CN(Cc1ccccc1)C(=O)CC(=O)N(C)Cc1ccccc1,7,34*,0,0,1
CCOc1ccc(NC(=O)NCc2ccccn2)cc1,6,10,1,-1,0
COc1cc(C(=O)OCC(=O)Nc2ccccc2C(=O)NC2CC2)c([N+](=O)[O-])cc1OC,34*,-10,0,0,-1
COc1ccc(C(=O)N/C(=C\c2cc(OC)c(OC)cc2[N+](=O)[O-])C(=O)NCCO)cc1,39*,-12,1,2,0
Cc1ccccc1CN1CCN(S(=O)(=O)c2ccc(F)cc2)CC1,-18,-2,1,-18,-1
CSc1nsc(SCC(=O)Nc2ccc(C(N)=O)cc2)n1,37*,.,-3,2,-1
Cc1ccc(CNC(=O)c2cc(NS(=O)(=O)c3ccc(C)cc3)ccn2)cc1,.,3,0,.,.
COc1ccc(Cl)cc1N(C)C(=O)Cc1noc2ccc(C)cc12,.,4,1,.,.
COc1ccccc1C1CCN(Cc2ccc(Cl)cc2Cl)CC1,24,1,1,-36,3
O=C(Nc1cccc(/C=C/c2ccccn2)c1)c1ccc(-n2cncn2)c([N+](=O)[O-])c1,21,-14,0,63*,7
CCOc1cc(N2CCOCC2)c(OCC)cc1NC(=O)CSc1cccc[n+]1[O-],.,.,.,57*,2
Cc1cccc(NCc2nc3ccccc3n2CCOc2ccccc2C)c1,.,3,1,.,.
O=C(c1ccc(Cl)cc1)N1CCC(c2nc3ccccc3o2)CC1,.,10,-1,.,.
Cc1ccc(C(=O)NC2CCCC2)cc1S(=O)(=O)N1CCCCC1,32*,-2,-1,-13,6
CC(C(=O)OCC(=O)c1ccc(Br)cc1)N1C(=O)C2C3C=CC(C3)C2C1=O (stereo not given),-20,32*,2,-1,-3
CCN(CC(=O)NC)S(=O)(=O)c1ccc(Br)cc1,-1,34*,0,-5,-3
CCOc1ccc(NC(=O)[C@@H](NC(=O)c2ccco2)C(C)C)cc1,39*,2,2,-10,-4
CC(C)C1N=C2c3ccccc3N=C(SCC(=O)NCc3ccccc3Cl)N2C1=O (stereo not given),.,-6,0,.,.
Cc1ccc(Cl)c(OCCN2CCc3ccccc3C2)c1,66*,-16,2,-6,-2
